The values below come from PubChem BioAssay (Tox21).

Unmarked numbers belong to inactive results. Results filed as inconclusive are left out. Activity calls are given as the source filed them. Unless noted, the call rests on the fitted dose curve; in most records, active means well fitted curve in the direction sought with a large enough effect in the repeat runs; inconclusive means weak or mixed curves; inactive means no such curve, though single readings can be large; an effect the other way counts as inactive or inconclusive.

Experiment [1] can be described thus: qHTS assay to identify small molecule HDAC inhibitors - cell viability counter screen (AID 1259365). Further: series mostly up to about 92 µM; nearly all actives have a fitted effect of over 50% in size. In short, it runs like this: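 Counter screen in wild-type HCT-116 cells: compounds dissolved in DMSO are pin-transferred onto overnight-plated cells and left 2hr at 37C. ATP-based CellTiter-Glo luminescence then measures viable cells.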
(Quantitative high-throughput screening tests each substance at several concentrations.)

Experiment [2] is described as follows: qHTS assay to identify small molecule agonists of the sonic hedgehog signaling (Shh) pathway - cell viability counter screen (AID 1259366). Further: nearly all actives have a fitted effect of over 50% in size. Further: potency means the concentration at half of the fitted maximal effect. The essentials: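 Cells are plated at 2,000 per well and left 4hr at 37C, 5% CO2 before compound addition. After 23hr of treatment, CellTiter-Fluor reagent is added for 1hr at 37C and fluorescence is measured.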
The nature of experiment [3]: qHTS assay to identify small molecule antagonists of the sonic hedgehog signaling (Shh) pathway - cell viability counter screen (AID 1259367). Further: nearly all actives have a fitted effect of over 55% in size. Further: potency means the concentration at half of the fitted maximal effect. In short, it runs like this:
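Viability was read by CellTiter-Fluor fluorescence in the same wells, reagent added 23 hr into compound treatment and incubated 1 hr at 37C. The 3T3 Gli1-Luc reporter cells (2,000/well) received conditioned medium after compound and ran 24 hr.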

Experiment [4] in a line: qHTS assay to identify small molecule agonists of the sonic hedgehog signaling (Shh) pathway (AID 1259368; calls by dose curve;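 further: NIH/3T3-derived 3T3Gli1-Luc cells carrying a stable Gli1-driven firefly luciferase reporter; series mostly up to about 92 µM; nearly all actives have a fitted effect of over 15% in size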). In short, it runs like this:
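Luminescence was read after 30 min at room temperature with luciferase reagent. Before that, 3T3Gli1-Luc cells (NIH/3T3 clone, stable Gli1-Luc reporter; 2,000/well) were exposed to compounds for 24 hr at 37C, 5% CO2, compounds being added 4 hr post-plating.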

Experiment [5] has as its target Estrogen receptor beta (Homo sapiens) (UniProt Q92731). As to the kind of experiment: qHTS assay to identify small molecule agonists of the estrogen receptor beta (ER-beta) signaling pathway (AID 1259377; active means well fitted activation curve with a large enough effect in the signal ratio in the repeat runs, not every such curve was filed as active; the % refers to the signal ratio). The essentials: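 Agonist mode cell assay in GripTite HEK293T cells expressing an ER-beta fusion that drives beta-lactamase from an Upstream Activator Sequence; 16 hr compound exposure at 37C, then 2 h LiveBLAzer B/G FRET substrate at room temperature, fluorescence read-out.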

The target is the same in experiment [6]. Nature of the experiment: qHTS assay to identify small molecule antagonists of the estrogen receptor beta (ER-beta) signaling pathway (AID 1259378; active means well fitted inhibition curve with a large enough effect in the signal ratio in the repeat runs, not every such curve was filed as active; the % refers to the signal ratio). In short, it runs like this: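 Antagonist mode: compounds added to beta-lactamase reporter HEK293T ER-beta-UAS cells stimulated with E2 (1nM final), 16 hr at 37C. LiveBLAzer B/G FRET substrate, 2 hours room temperature, fluorescence read-out.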

A short description of experiment [7]: qHTS assay to identify small molecule agonists of the androgen receptor (AR) signaling pathway in the presence of an antagonist - cell viability counter screen (AID 1259379).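 Further: MDA-kb2 human breast cancer cells carrying an MMTV luciferase reporter; series mostly up to about 92 µM; nearly all actives have a fitted effect of over 25% in size.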 The essentials:
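Cytotoxicity counter-screen run in the same wells as the nilutamide-challenged (3.0 µM final) AR agonist assay in MDA-kb2 cells. Compounds tested at 15 concentrations for 16 h, 37 °C without CO2; CellTiter-Fluor fluorescence read.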

Experiment [8] can be described thus: qHTS assay to identify small molecule agonists of the estrogen receptor beta (ER-beta) signaling pathway - cell viability counter screen (AID 1259380). Further: nearly all actives have a fitted effect of over 30% in size. The essentials: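 Cell viability counter screen: CellTiter-Glo luminescence (30 min, room temperature) measured in the same wells as the beta-lactamase readout, after 16 hr compound exposure at 37C of ER-beta-bla HEK293T cells in 2% charcoal-stripped FBS medium.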

The nature of experiment [9]: qHTS assay to identify small molecule antagonists of the sonic hedgehog signaling (Shh) pathway (AID 1259369; calls by dose curve; further: nearly all actives have a fitted effect of over 45% in size). The essentials:
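Antagonist mode: compound added to 3T3 Gli1-Luc cells followed by conditioned-medium stimulation, 24 h at 37 C, 5% CO2. Inhibition taken as loss of Gli1-driven luciferase luminescence.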

The target in experiment [10] is Androgen receptor (Homo sapiens) (UniProt P10275). As to the kind of experiment: qHTS assay to identify small molecule agonists of the androgen receptor (AR) signaling pathway in the presence of an antagonist (AID 1259381; calls by dose curve; further: nearly all actives have a fitted effect of over 15% in size). In short, it runs like this: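 Agonist-mode confirmation run against 3.0 uM final nilutamide: compounds titrated at 15 concentrations onto MDA-kb2 MMTV-luciferase reporter cells. Luminescence measured with ONE-Glo following 16 hr incubation, 37C, 0% CO2.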
On the % scale 0 is the no-effect control and ±100 the full control effect.

Chain of Androgen receptor (Homo sapiens) (P10275 whole entry, looked up): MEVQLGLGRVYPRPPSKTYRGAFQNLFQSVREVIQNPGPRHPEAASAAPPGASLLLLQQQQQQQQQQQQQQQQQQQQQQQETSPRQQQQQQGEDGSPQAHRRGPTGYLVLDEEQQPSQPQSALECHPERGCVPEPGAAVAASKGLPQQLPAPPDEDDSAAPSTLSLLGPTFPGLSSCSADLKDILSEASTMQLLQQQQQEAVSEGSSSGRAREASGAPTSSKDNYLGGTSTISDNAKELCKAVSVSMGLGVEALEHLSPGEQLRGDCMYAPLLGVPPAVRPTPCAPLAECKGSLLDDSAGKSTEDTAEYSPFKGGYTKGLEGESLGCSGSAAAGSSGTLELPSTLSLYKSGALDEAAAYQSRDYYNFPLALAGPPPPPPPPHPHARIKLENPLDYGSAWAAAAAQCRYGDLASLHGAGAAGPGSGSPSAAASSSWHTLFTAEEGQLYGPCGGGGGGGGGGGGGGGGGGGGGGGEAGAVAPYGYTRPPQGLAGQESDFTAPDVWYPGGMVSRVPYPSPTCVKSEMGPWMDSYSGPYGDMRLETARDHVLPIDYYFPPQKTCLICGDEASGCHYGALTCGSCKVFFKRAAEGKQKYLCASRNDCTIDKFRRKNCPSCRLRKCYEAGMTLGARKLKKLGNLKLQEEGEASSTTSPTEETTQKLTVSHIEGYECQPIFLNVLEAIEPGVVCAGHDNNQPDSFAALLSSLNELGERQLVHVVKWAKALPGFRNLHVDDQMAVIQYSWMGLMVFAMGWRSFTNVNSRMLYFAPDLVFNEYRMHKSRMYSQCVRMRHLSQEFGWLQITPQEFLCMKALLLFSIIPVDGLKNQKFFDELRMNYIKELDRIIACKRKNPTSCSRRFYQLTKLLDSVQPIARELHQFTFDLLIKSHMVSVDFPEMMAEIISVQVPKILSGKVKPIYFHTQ
Chain of Estrogen receptor beta (Homo sapiens) (Q92731 whole entry, looked up, the tested form may be a part): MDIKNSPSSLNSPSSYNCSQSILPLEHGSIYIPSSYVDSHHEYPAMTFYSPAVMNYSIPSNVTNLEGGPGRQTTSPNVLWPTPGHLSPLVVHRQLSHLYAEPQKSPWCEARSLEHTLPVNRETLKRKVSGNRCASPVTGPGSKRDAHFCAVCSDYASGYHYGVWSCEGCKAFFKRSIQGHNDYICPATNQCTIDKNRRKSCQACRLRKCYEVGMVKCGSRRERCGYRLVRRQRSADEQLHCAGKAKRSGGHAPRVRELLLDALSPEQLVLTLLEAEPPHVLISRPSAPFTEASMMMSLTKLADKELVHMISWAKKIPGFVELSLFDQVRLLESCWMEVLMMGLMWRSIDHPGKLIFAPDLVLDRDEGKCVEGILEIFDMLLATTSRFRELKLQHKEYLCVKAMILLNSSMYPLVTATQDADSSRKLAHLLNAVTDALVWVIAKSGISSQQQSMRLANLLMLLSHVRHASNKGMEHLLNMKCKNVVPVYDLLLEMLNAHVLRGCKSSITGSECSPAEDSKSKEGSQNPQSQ

For the compound `CCCCCC(=O)OCC`, the compound was called inactive in experiment [1], in [4], in experiment [6] and in [8]. In addition, the Potency result in experiment [2], in experiment [3], in experiment [5] and in experiment [7] was “inactive” throughout.

As for `CCOC(=O)CCCCCCCCC(=O)OCC`, the compound was called inactive in experiment [1], in experiment [4] and in experiment [8]. Also, the Potency result in experiment [2], in [3], in experiment [9] and in experiment [7] was “inactive” each time.

In the case of `Nc1c(NC/C=C\COc2cc(CN3CCCCC3)ccn2)c(=O)c1=O`, the activity change, negative = cytotoxicity in experiment [1] is 4.37% [at 19 µM]; in [7] it was -0.565% [at 19 µM]; in experiment [8], 1.31% [at 19 µM]. For the same compound, the Potency in [2] and in experiment [3] was 5.17 µM (active) in each case. The activity change in experiment [4] was -1% [at 18.9 µM]. Moreover, the activity change, negative = inhibition in [9] was 0.103% [at 19 µM].

For `Nc1cc(Cl)cc(S(=O)(=O)O)c1O`, the compound was classed as inactive in experiment [1], in [4] and in experiment [8]. Moreover, the Potency result in experiment [2], in experiment [3], in experiment [9] and in experiment [7] was “inactive” each time.

Regarding `CC(=O)OC[C@H]1O[C@@H](OC(C)=O)[C@H](OC(C)=O)[C@@H]1OC(C)=O`, the compound was classed as inactive in experiment [1], in experiment [4], in experiment [8] and in experiment [10]. In addition, the Potency result in [2], in experiment [3], in experiment [9] and in experiment [7] was “inactive” each time.

Turning to `Nc1ccc(/C=C/c2ccc(N)cc2S(=O)(=O)O)c(S(=O)(=O)O)c1`, the figures for the activity change, negative = cytotoxicity in experiment [1], in [7] and in experiment [8] were 0.175% [at 0.349 µM], 1.1% [at 0.35 µM] and 1.15% [at 0.349 µM], respectively. Besides, the values for the viability change, negative = cytotoxic in [2] and in experiment [3] were 0.832% [at 0.349 µM] and 1.69% [at 0.349 µM], respectively. Further, in [4], the activity change is -0.943% [at 0.349 µM]. Moreover, the activity change, negative = inhibition in experiment [9] was 1.08% [at 0.349 µM].

Consider `CN[C@@H]1[C@H](O)[C@H](NC)[C@H]2O[C@@]3(O)C(=O)C[C@@H](C)O[C@H]3O[C@@H]2[C@H]1O`, for which the result in experiment [1], in [4], in [8] and in [10] was inactive. In addition, the Potency result in experiment [2], in [3], in experiment [9] and in experiment [7] was “inactive” throughout.

Take `C[CH2][Ge]([Cl])([CH2]C)[CH2]C`: the compound was called inactive in [1], in experiment [4], in experiment [6] and in experiment [8]. The Potency result in [2], in [3], in experiment [5] and in [7] was “inactive” each time.

For `O=c1cc(O)c(Cl)c[nH]1`, the call in [1], in experiment [4], in experiment [6] and in experiment [8] was inactive. Besides, the Potency entry in experiment [2], in [3], in experiment [5] and in experiment [7] was “inactive” in each case.

Consider `CNCc1ccccc1`, for which the compound was classed as inactive in experiment [1], in experiment [4] and in [8]. For the same compound, the Potency entry in experiment [2], in [3], in experiment [9] and in [7] was “inactive” in each case.

`NC(=O)NNC(N)=O`: the compound was called inactive in [1], in experiment [4], in experiment [6] and in [8]. The Potency result in [2], in experiment [3], in experiment [5] and in experiment [7] was “inactive” in each case.

On to `CCCCOC(=O)C(=O)OCCCC`, for which the outcome in experiment [1], in experiment [4] and in [8] was inactive. In addition, the Potency result in [2], in experiment [3], in experiment [9] and in [7] was “inactive” in each case.

On to `CCCCCCCCCCCCC`, for which the call in [1], in experiment [4] and in experiment [8] was inactive. Further, the Potency entry in [2], in experiment [3], in experiment [9] and in experiment [7] was “inactive” throughout.

Regarding `C1=C\CC/C=C\CC/1`, the compound was called inactive in [1], in [4] and in experiment [8]. The Potency result in [2], in experiment [3], in experiment [9] and in experiment [7] was “inactive” in each case.

For `CCN(CCO)c1cccc(C)c1`, the call in experiment [1], in experiment [4] and in experiment [8] was inactive. For the same compound, the Potency result in experiment [2], in experiment [3], in experiment [9] and in experiment [7] was “inactive” in each case.

For the compound `O=CO`, the activity change, negative = cytotoxicity in experiment [1] is -1.28% [at 8.39 µM]; in experiment [7], 0.727% [at 8.39 µM]; in [8], 0.536% [at 8.39 µM]. The viability change, negative = cytotoxic in [2] was 5.23% [at 8.39 µM]; in [3] it was 1.7% [at 8.39 µM]. In addition, the activity change in experiment [4] was -0.175% [at 8.39 µM]. The activity change, negative = inhibition in experiment [9] is 8.06% [at 8.39 µM].

On to `COc1ccc(NS(=O)(=O)c2ccc(N)cc2)nn1`, for which the outcome in experiment [1], in [4] and in experiment [8] was inactive. Moreover, the Potency result in experiment [2], in experiment [3], in experiment [9] and in experiment [7] was “inactive” each time.

Turning to `C=C(C)[C@@H]1CC[C@@H](C)C[C@@H]1O`, the outcome in experiment [1], in [4] and in experiment [8] was inactive. The Potency result in [2], in [3], in [9] and in experiment [7] was “inactive” throughout.

Regarding `NC(=O)C1(N2CCCCC2)CCN(CCCC(=O)c2ccc(F)cc2)CC1`, the compound was called inactive in experiment [1], in experiment [4] and in experiment [8]. In addition, the Potency result in [2], in experiment [3], in experiment [9] and in [7] was “inactive” each time.

`O=C(O)c1ccccc1C(=O)OCc1ccccc1`: the call in [1], in experiment [4], in [8] and in experiment [10] was inactive. The Potency entry in experiment [2], in experiment [3], in experiment [9] and in experiment [7] was “inactive” each time.

Turning to `CCC(=O)c1ccc(O)cc1`, the outcome in [1], in [4] and in experiment [8] was inactive. Besides, the Potency entry in [2], in experiment [3], in [9] and in experiment [7] was “inactive” throughout.

Take `C=C(C)C(=O)OCCCCCCOC(=O)C(=C)C`: the call in experiment [1], in experiment [4] and in experiment [8] was inactive. Also, the Potency entry in experiment [2], in [3], in experiment [9] and in [7] was “inactive” throughout.

With `Cc1nc([N+](=O)[O-])cn1-c1ccc([N+](=O)[O-])cc1`, the outcome in experiment [1], in [4] and in [8] was inactive. The Potency result in experiment [2], in experiment [3], in [9] and in experiment [7] was “inactive” throughout.
